Test results: PubChem BioAssay (EPA / NIEHS)
Where “and” joins values, the source holds several entries; their conditions need not be identical. Identical values can stand only once. Results filed as inconclusive are left out. The source holds several records for some structures; these can differ, active in one and inactive in another. Calls of active or inactive are those of the source. The calls were made as follows, unless noted: active = hit-call score of the fitted dose curve at least 0.9, where 1 is the maximum; inactive = score below 0.9.

Columns and labels:
[1] = ATG_TCF_b_cat_CIS: Attagene CIS-FACTORIAL HepG2 Assay for human T-Cell-Factor with beta-catenin (TCF/b-cat) (AID 2282965); conditions: HepG2 TCF/beta-catenin cis-reporter transcription, actives raise or lower the signal
Method in brief: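 Endogenous TCF/LEF activity read as reporter transcript level via RT-PCR and capillary electrophoresis fluorescence in transfected HepG2, 24 h exposure; gain or loss of signal fitted against DMSO controls.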

[2] = ATG_TAL_CIS: Attagene CIS-FACTORIAL HepG2 Assay for human TAL Basal Promoter (AID 2282966); conditions: HepG2 Attagene cis-factorial TAL promoter reporter; actives raise or lower the signal;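 also: background control endpoint measuring basal TAL promoter reporter mRNA not a specific factor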
Method in brief: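 In this cell-based multiplex, HepG2 liver cells bearing cis-promoter reporter constructs are dosed for 24 hours. Total RNA is reverse-transcribed and amplified, labelled fragments are sized by capillary electrophoresis, and signal changes are fitted bidirectionally versus DMSO.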

[3] = ATG_TGFb_CIS: Attagene CIS-FACTORIAL HepG2 Assay for human Transforming Growth Factor (TGF) (AID 2282967); conditions: HepG2 Attagene CIS TGFb reporter, mRNA transcription; actives raise or lower the signal
Method in brief: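 Multiplexed cis-reporter HepG2 system, 24 h treatment; mRNA induction read by fluorescence after RT-PCR and CE; DMSO negative control, bidirectional curve fitting.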

[4] = ATG_VDRE_CIS: Attagene CIS-FACTORIAL HepG2 Assay for human Vitamin D Receptor Element (VDRE) (AID 2282968); conditions: HepG2 VDRE cis-reporter transcription, actives raise or lower the signal
Method in brief: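 In transiently transfected HepG2 liver cells, gain or loss of reporter mRNA after 24 h exposure is scored relative to DMSO, using fluorescence detection by capillary electrophoresis of RT-PCR products.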

[5] = biological target: Nuclear receptor subfamily 1 group I member 3 (Homo sapiens) (UniProt Q14994); assay: ATG_CAR_TRANS: Attagene TRANS-FACTORIAL HepG2 Assay for human Constitutive Androstane Receptor (CAR) (AID 2282969; active = hit-call score of the fitted dose curve at least 0.9, where 1 is the maximum;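 also: activators raise reporter mRNA above DMSO so AC50 marks induction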); conditions: HepG2 Attagene TRANS-FACTORIAL CAR reporter
Sequence of Nuclear receptor subfamily 1 group I member 3 (Homo sapiens) (Q14994 whole entry, looked up, the tested form may be a part): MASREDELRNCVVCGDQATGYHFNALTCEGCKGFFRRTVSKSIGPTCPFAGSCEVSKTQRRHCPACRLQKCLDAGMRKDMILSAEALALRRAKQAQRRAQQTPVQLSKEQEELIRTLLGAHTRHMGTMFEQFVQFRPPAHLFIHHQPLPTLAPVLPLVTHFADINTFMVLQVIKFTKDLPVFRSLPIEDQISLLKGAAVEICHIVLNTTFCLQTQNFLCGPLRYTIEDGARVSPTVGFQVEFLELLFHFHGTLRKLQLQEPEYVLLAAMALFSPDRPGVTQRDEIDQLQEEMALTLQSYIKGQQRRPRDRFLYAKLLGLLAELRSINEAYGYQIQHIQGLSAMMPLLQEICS
Method in brief: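 Readout is reporter mRNA induction, quantified by fluorescent primer extension and capillary electrophoresis after RT-PCR. Cells were HepG2 transiently carrying chimeric NR-Gal4 constructs with GAL4-UAS reporters, treated for 24 h; activity scored upward from DMSO.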

[6] = biological target: Estrogen receptor (Homo sapiens) (UniProt P03372); assay: ATG_ERa_TRANS: Attagene TRANS-FACTORIAL HepG2 Assay for human Estrogen Receptor alpha (ERa) (AID 2282970; active = hit-call score of the fitted dose curve at least 0.9, where 1 is the maximum); conditions: HepG2 Attagene TRANS ERa GAL4 reporter, mRNA
Sequence of Estrogen receptor (Homo sapiens) (P03372 whole entry, looked up, the tested form may be a part): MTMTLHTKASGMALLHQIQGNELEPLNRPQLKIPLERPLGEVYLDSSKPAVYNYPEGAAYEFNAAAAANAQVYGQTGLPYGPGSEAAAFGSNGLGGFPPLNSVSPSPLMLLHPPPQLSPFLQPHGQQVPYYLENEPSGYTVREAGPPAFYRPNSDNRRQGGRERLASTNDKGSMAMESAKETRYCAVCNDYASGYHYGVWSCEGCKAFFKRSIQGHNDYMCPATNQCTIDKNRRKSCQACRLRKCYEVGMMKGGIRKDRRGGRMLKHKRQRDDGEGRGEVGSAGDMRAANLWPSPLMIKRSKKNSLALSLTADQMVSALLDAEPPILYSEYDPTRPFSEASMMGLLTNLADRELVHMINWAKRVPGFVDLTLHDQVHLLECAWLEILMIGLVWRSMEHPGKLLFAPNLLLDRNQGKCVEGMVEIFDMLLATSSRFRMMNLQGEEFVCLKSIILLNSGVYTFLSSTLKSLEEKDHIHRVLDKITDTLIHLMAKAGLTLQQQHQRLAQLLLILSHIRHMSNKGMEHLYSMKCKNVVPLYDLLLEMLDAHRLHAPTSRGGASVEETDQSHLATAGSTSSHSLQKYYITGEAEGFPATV
Method in brief: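 After 24 h of compound treatment, RNA from HepG2 cells bearing transfected GAL4-UAS reporter constructs is converted to cDNA, amplified and fluorescently labelled. Capillary electrophoresis resolves the ERa-linked reporter; DMSO serves as negative control.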

[7] = biological target: Steroid hormone receptor ERR1 (Homo sapiens) (UniProt P11474); assay: ATG_ERRa_TRANS: Attagene TRANS-FACTORIAL HepG2 Assay for human Estrogen-Related Receptor alpha (ERRa) (AID 2282971; active = hit-call score of the fitted dose curve at least 0.9, where 1 is the maximum); conditions: HepG2 Attagene TRANS reporter, ERRa transactivation
Sequence of Steroid hormone receptor ERR1 (Homo sapiens) (P11474 whole entry, looked up, the tested form may be a part): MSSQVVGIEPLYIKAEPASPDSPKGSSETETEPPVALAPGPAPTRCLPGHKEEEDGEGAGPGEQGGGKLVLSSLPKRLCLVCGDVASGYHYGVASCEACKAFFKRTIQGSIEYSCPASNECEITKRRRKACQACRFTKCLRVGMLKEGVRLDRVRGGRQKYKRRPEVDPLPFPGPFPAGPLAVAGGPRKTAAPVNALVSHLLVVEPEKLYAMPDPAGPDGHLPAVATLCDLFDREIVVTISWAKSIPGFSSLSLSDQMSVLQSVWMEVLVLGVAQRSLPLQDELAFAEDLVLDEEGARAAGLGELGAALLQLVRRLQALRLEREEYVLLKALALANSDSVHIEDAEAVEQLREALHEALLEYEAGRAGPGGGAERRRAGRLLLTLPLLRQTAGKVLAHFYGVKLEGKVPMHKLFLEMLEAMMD
Method in brief: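 Transfected HepG2, 24 h dosing, ERRa-Gal4 chimera driving GAL4-UAS reporter. Readout: reporter mRNA via RT-PCR plus capillary electrophoresis (fluorescence). Positive direction vs DMSO control.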

[8] = biological target: X-box-binding protein 1 (Homo sapiens) (UniProt P17861); assay: ATG_Xbp1_CIS: Attagene CIS-FACTORIAL HepG2 Assay for human X-box Binding Protein 1 (XBP1) (AID 2282972); conditions: HepG2 XBP1 cis-element reporter, Attagene multiplex; actives raise or lower the signal
Sequence of X-box-binding protein 1 (Homo sapiens) (P17861 whole entry, looked up): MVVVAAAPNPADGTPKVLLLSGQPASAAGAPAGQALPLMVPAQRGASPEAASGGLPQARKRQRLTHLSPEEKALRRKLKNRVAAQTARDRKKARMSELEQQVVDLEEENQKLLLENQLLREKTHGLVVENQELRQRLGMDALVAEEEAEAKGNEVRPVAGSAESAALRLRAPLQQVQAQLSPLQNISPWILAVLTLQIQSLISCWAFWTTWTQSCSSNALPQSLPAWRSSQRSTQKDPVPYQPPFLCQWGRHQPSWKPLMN
Method in brief: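 HepG2 cells transiently transfected with multiple cis-element reporter units report endogenous TF activity; 24 h exposure, then reporter mRNA measured by RT-PCR, 6-FAM labelling, HpaI digestion and capillary electrophoresis. Bidirectional fitting versus DMSO.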

[9] = ATG_GAL4_TRANS: Attagene TRANS-FACTORIAL HepG2 Assay for GAL4 (Internal Marker) (AID 2282976; active = hit-call score of the fitted dose curve at least 0.9, where 1 is the maximum); conditions: HepG2 Attagene TRANS GAL4 internal marker reporter
Method in brief: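 RT-PCR/capillary electrophoresis readout of reporter mRNA. HepG2, transient MRTU transfection (GAL4-UAS reporters), 24 h compound exposure. Background-control endpoint, positive direction vs DMSO baseline.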

[10] = ATG_M_19_TRANS: Attagene TRANS-FACTORIAL HepG2 Assay for M19 Transcription Factor (Internal Marker) (AID 2282974; active = hit-call score of the fitted dose curve at least 0.9, where 1 is the maximum); conditions: HepG2 Attagene TRANS-FACTORIAL M19 internal marker reporter
Method in brief: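 Background-control readout: after 24 h chemical exposure of transfected HepG2 carrying GAL4-driven reporter units, RNA was reverse-transcribed, amplified, fluorescently labeled and sized by capillary electrophoresis; gain-of-signal fit against DMSO.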

Measured: AC50

O=C(O)c1cc2ccccc2cc1O
not listed: [9] | [10]
inactive: all other assays above

C=C1CC/C=C(\C)CC[C@@H]2[C@@H]1CC2(C)C
active: [6] 14.3 µM
not listed: [10]
inactive: all other assays above

CC(C)CCOC(=O)CC(C)C
not listed: [7] | [9]
inactive: all other assays above

CC(=O)OC(C)(C)C1CC=C(C)CC1 (stereo not drawn)
active: [6] 61.7 µM
not listed: [7] | [9]
inactive: all other assays above

C=CCOC(=O)/C=C\C(=O)OCC=C
active: [1] 15.1 µM | [4] 27 µM | [8] 26.5 µM
not listed: [7] | [9]
inactive: all other assays above

CCCCCCCC(=O)N(C)C
inactive: all assays above

COc1ccc(N)c(C)c1
active: [1] 169 µM | [4] 100 µM | [6] 56.5 µM
not listed: [7] | [9]
inactive: all other assays above

CCCCOCC(C)OCC(C)O (stereo not drawn)
not listed: [7] | [9]
inactive: all other assays above

CC(=O)c1ccc(C)cc1
not listed: [7] | [9]
inactive: all other assays above

C=C1CC[C@H]2O[C@]2(C)CC[C@@H]2[C@@H]1CC2(C)C
not listed: [7] | [9]
inactive: all other assays above

COC(=O)c1cccc(C(=O)OC)c1
not listed: [7] | [9]
inactive: all other assays above

C[C@H](CCC(=O)O)[C@H]1CC[C@H]2[C@@H]3CC[C@@H]4C[C@H](O)CC[C@]4(C)[C@H]3CC[C@]12C
inactive: [2] | [5] | [8]
active: [1] 35.1 µM | [3] 43 µM | [4] 17.7 µM | [6] 26.3 µM

CC(=O)OCC=C(C)CCC=C(C)CCC=C(C)C
active: [1] 148 µM | [2] 100 µM | [6] 9.02 µM | [8] 151 µM
inactive: [3] | [4] | [5] | [7]

c1ccc(OCCOc2ccccc2)cc1
not listed: [7] | [9]
inactive: all other assays above

C=CC(C)(CCC=C(C)C)OC(=O)CC (stereo not drawn)
not listed: [7] | [9]
inactive: all other assays above

CCC=C(C)C=O
active: [3] 0.643 µM | [6] 15.3 µM
inactive: all other assays above

CCCCCCCCCCCCN1CCOCC1
active: [4] 60.6 µM | [8] 46.9 µM
not listed: [10]
inactive: all other assays above

CCCCC(CC)COCCO (stereo not drawn)
not listed: [7] | [9] | [10]
inactive: all other assays above

C=C(C)C(=O)OCCN(C)C
not listed: [7] | [9]
inactive: all other assays above

CC1(C)[C@H](C=C(Cl)Cl)[C@H]1C(=O)OCc1cccc(Oc2ccccc2)c1
active: [4] 4.62 µM | [6] 8.45 µM
not listed: [7] | [9]
inactive: all other assays above

O=C(c1ccc(OCCN2CCCCC2)cc1)c1c(-c2ccc(O)cc2)sc2cc(O)ccc12
active: [1] 11.1 µM and 15.5 µM | [2] 20.4 µM and 11.1 µM | [3] 14.7 µM | [8] 11.1 µM and 8.64 µM and 12 µM
inactive: [1] | [2] | [3] | [4] | [8] | [10]

CCCCOCCOCCOCCO
not listed: [9]
inactive: all other assays above

CC12CCC(C1)C(C)(C)C2O (stereo not drawn)
not listed: [7] | [9] | [10]
inactive: all other assays above

CCC(C)(C)C1CCC(OC)CC1 (stereo not drawn)
active: [6] 58.7 µM
not listed: [7] | [9]
inactive: all other assays above

CCCCCC#CC(=O)OC
not listed: [7] | [9]
inactive: all other assays above

C#C[C@]1(O)CC[C@H]2[C@@H]3CCc4cc(O)ccc4[C@H]3CC[C@@]21C
active: [1] 19.2 µM and 19.8 µM | [2] 152 µM and 78.2 µM | [3] 100 µM | [8] 59.6 µM [middle of 4 runs]
inactive: [1] | [2] | [3] | [8] | [10] | [9]

O=C(O)c1ccccc1O
inactive: all assays above

CCOC(=O)COC(=O)c1ccccc1C(=O)OCC
not listed: [7] | [9] | [10]
inactive: all other assays above

CCCCC1CCCCC(=O)O1 (stereo not drawn)
not listed: [7] | [9]
inactive: all other assays above

Cc1ccccc1S
active: [1] 55.9 µM | [8] 75.5 µM
not listed: [7] | [9]
inactive: all other assays above

CC/C=C\C#N
not listed: [7] | [9]
inactive: all other assays above

[O-]/[N+](=N\O)c1ccccc1
active: [6] 42.3 µM
not listed: [9] | [10]
inactive: all other assays above

CCCCCCCCSCc1cc(C)c(O)c(CSCCCCCCCC)c1
not listed: [7] | [9] | [10]
inactive: all other assays above

CN(C)CCC=C1c2ccccc2CCc2ccccc21
active: [1] 22.1 µM | [4] 23.7 µM | [8] 40 µM
not listed: [7] | [9]
inactive: all other assays above

CCCCCCCCCCCCS
active: [4] 42.5 µM | [10] 5.01 µM
not listed: [7]
inactive: all other assays above

CCCCN(CCCC)CCCCCCN(CCCC)CCCC
not listed: [6] | [7] | [9]
inactive: all other assays above

CCC(C)COC(=O)CC(C)C (stereo not drawn)
not listed: [7]
inactive: all other assays above

O=S(=O)(O)c1cc(S(=O)(=O)O)c2c(N=Nc3ccccc3)c(O)ccc2c1
not listed: [6] | [7] | [10]
inactive: all other assays above

CCCC[N+](C)(CCCC)CCCC
not listed: [6] | [7]
inactive: all other assays above

C1COCO1
not listed: [5] | [9]
inactive: all other assays above

CC(C)(C)c1cc(CCC(=O)OCCSCCOC(=O)CCc2cc(C(C)(C)C)c(O)c(C(C)(C)C)c2)cc(C(C)(C)C)c1O
not listed: [6] | [9]
inactive: all other assays above

CCCCCCCCCO
not listed: [5] | [9]
inactive: all other assays above

C=COCC1CCC(COC=C)CC1 (stereo not drawn)
not listed: [7]
inactive: all other assays above

CC(=O)C1C(=O)C=C(C)OC1=O (stereo not drawn)
not listed: [6] | [7] | [9]
inactive: all other assays above

CC1COC(=O)O1 (stereo not drawn)
active: [8] 0.0103 µM
not listed: [6] | [9] | [10]
inactive: all other assays above

CC(=O)Nc1cc(S(=O)(=O)O)cc2cc(S(=O)(=O)O)c(N=Nc3ccccc3)c(O)c12
not listed: [7] | [10]
inactive: all other assays above

COc1ccccc1NC(=O)CC(C)=O
active: [4] 68.2 µM
not listed: [6] | [7] | [9]
inactive: all other assays above

CCNC(=S)NCC
inactive: [1] | [2] | [3] | [4] | [5] | [8]

CCOC(=O)C=Cc1ccccc1
not listed: [7]
inactive: all other assays above

OC[C@@H](O)[C@H](O)[C@@H](O)[C@@H](O)CO
active: [6] 13.8 µM
not listed: [5] | [9]
inactive: all other assays above

C=CCCCCCCCCC(=O)OCC
active: [3] 0.332 µM
not listed: [5] | [9] | [10]
inactive: all other assays above

CCCCCCCCCCCCCC(=O)OCC
not listed: [6] | [7] | [9]
inactive: all other assays above

Nc1cc([N+](=O)[O-])ccc1C(=O)O
not listed: [6] | [7] | [9]
inactive: all other assays above

CCCCCCCCCCOC(=O)c1ccccc1C(=O)OCCCCCCCC
not listed: [6] | [7] | [9]
inactive: all other assays above

O=C1OCc2ccccc21
not listed: [6] | [7] | [9]
inactive: all other assays above

CN(C)C
not listed: [7]
inactive: all other assays above

CCCO[Si](OCCC)(OCCC)OCCC
not listed: [7]
inactive: all other assays above
